What all share (test): yeast three-hybrid, YBZ-1, SC-Leu-His + 0.5 mM 3-AT, 4 days
Settings in all cases: tags: N-Gal4 AD-HA kept; label: inside an RPR1-promoter hybrid RNA with tandem MS2 sites; ssRNA

One assay deals with PUM1 PUF domain R5-ISR (Homo sapiens, UniProt Q14671 828-1176, C1007I;R1008S;Q1011R). The method in brief:
(§1)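 The interaction score is the log change in variant frequency from input to selection. Scores were computed in log2 with a pseudocount of 1 for absent variants, using Illumina sequencing of PCR-amplified repeat regions. The input came from four days on SC-Leu and the selection from four days on SC-Leu-His + 0.5 mM 3-AT. The cells were strain YBZ-1 (LexA–MS2 coat fusion, HIS3 reporter) co-expressing Pumilio-1 PUF domain libraries and matching RNA elements from a centromeric plasmid.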

Another assay concerns the target T1, PUM1 PUF domain R6-FHS (Homo sapiens, UniProt Q14671 828-1176, N1043F;Y1044H;Q1047S).
T1 sequence: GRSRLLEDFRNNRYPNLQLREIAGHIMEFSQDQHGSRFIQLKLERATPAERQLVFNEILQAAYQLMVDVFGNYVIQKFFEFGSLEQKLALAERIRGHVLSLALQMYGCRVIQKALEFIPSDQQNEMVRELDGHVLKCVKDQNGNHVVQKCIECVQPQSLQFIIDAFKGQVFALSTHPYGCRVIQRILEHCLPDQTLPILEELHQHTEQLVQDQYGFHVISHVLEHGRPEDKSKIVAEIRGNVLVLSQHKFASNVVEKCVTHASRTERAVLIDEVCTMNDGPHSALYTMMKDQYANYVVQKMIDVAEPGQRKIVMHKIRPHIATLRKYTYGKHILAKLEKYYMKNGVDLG
The method in brief:
as §1

In the next assay the target is PUM1 PUF domain R8-IHR (Homo sapiens, UniProt Q14671 828-1176, N1122I;Y1123H;Q1126R). The method in brief: as §1
The next assay deals with PUM1 PUF domain R4-DHT (Homo sapiens, UniProt Q14671 828-1176, N971D;Q975T). The method in brief: as §1
Another assay addresses PUM1 PUF domain R5-QQC (Homo sapiens, UniProt Q14671 828-1176, C1007Q;R1008Q;Q1011C). The method in brief: as §1
The target in another assay is PUM1 PUF domain R5-QHE (Homo sapiens, UniProt Q14671 828-1176, C1007Q;R1008H;Q1011E). The method in brief:
as §1

In a further assay the target is PUM1 PUF domain R2-SWG (Homo sapiens, UniProt Q14671 828-1176, N899S;Y900W;Q903G). The method in brief: as §1
A further assay addresses PUM1 PUF domain R3-RSF (Homo sapiens, UniProt Q14671 828-1176, C935R;R936S;Q939F). The method in brief:
as §1

A further assay concerns the target PUM1 PUF domain R3-IFA (Homo sapiens, UniProt Q14671 828-1176, C935I;R936F;Q939A). The method in brief:
as §1

The target of the next assay is PUM1 PUF domain R7-KSV (Homo sapiens, UniProt Q14671 828-1176, S1079K;N1080S;E1083V). The method in brief:
as §1

For the sequence “GGCUAGAACUAGUGGAUCCCCCGGCGCCCGGCGGCUCGAGCCCGGGUAAGUGUCAAUAGUCUGCAUGCCGCCGGGCGCCAUGCCUGCAGGUCGACUCUAGAAAACAUG”, the binding signal in the assay with PUM1 PUF domain R5-ISR was 3.12 log2 enrichment (interaction score). “GGCUAGAACUAGUGGAUCCCCCGGCGCCCGGCGGCUCGAGCCCGGGUAAGUGUAAAUAGUCUGCAUGCCGCCGGGCGCCAUGCCUGCAGGUCGACUCUAGAAAACAUG”: the figures for the binding signal with PUM1 PUF domain R5-ISR, with PUM1 PUF domain R6-FHS and with PUM1 PUF domain R8-IHR were 1.4 log2 enrichment (interaction score), 4.18 log2 enrichment (interaction score) and 3.28 log2 enrichment (interaction score), respectively. Turning to “GGCUAGAACUAGUGGAUCCCCCGGCGCCCGGCGGCUCGAGCCCGGGUAAGUGUACAUAGUCUGCAUGCCGCCGGGCGCCAUGCCUGCAGGUCGACUCUAGAAAACAUG”, the binding signal with PUM1 PUF domain R4-DHT was 2.73 log2 enrichment (interaction score). In the case of “GGCUAGAACUAGUGGAUCCCCCGGCGCCCGGCGGCUCGAGCCCGGGUAAGUGUGAAUAGUCUGCAUGCCGCCGGGCGCCAUGCCUGCAGGUCGACUCUAGAAAACAUG”, the binding signal with PUM1 PUF domain R5-QQC was 4.46 log2 enrichment (interaction score); with PUM1 PUF domain R5-QHE it was 3.04 log2 enrichment (interaction score). Turning to “GGCUAGAACUAGUGGAUCCCCCGGCGCCCGGCGGCUCGAGCCCGGGUAAGUGUAAAGAGUCUGCAUGCCGCCGGGCGCCAUGCCUGCAGGUCGACUCUAGAAAACAUG”, the binding signal in the assay with PUM1 PUF domain R2-SWG was 1.53 log2 enrichment (interaction score). For “GGCUAGAACUAGUGGAUCCCCCGGCGCCCGGCGGCUCGAGCCCGGGUAAGUGUAAAAAGUCUGCAUGCCGCCGGGCGCCAUGCCUGCAGGUCGACUCUAGAAAACAUG”, the binding signal with PUM1 PUF domain R2-SWG is 3.09 log2 enrichment (interaction score). Consider “GGCUAGAACUAGUGGAUCCCCCGGCGCCCGGCGGCUCGAGCCCGGGUAAGUGUAAUUAGUCUGCAUGCCGCCGGGCGCCAUGCCUGCAGGUCGACUCUAGAAAACAUG”, for which the binding signal is 3.86 log2 enrichment (interaction score) in the assay with PUM1 PUF domain R3-RSF and 3.87 log2 enrichment (interaction score) with PUM1 PUF domain R3-IFA. “GGCUAGAACUAGUGGAUCCCCCGGCGCCCGGCGGCUCGAGCCCGGGUAAGUCUAAAUAGUCUGCAUGCCGCCGGGCGCCAUGCCUGCAGGUCGACUCUAGAAAACAUG”: the binding signal in the assay with PUM1 PUF domain R7-KSV was 3.22 log2 enrichment (interaction score).

Take “GGCUAGAACUAGUGGAUCCCCCGGCGCCCGGCGGCUCGAGCCCGGGUAAGUUUAAAUAGUCUGCAUGCCGCCGGGCGCCAUGCCUGCAGGUCGACUCUAGAAAACAUG”: in the assay with PUM1 PUF domain R7-KSV, the binding signal was 3.22 log2 enrichment (interaction score). Turning to “GGCUAGAACUAGUGGAUCCCCCGGCGCCCGGCGGCUCGAGCCCGGGUAAGCGUAAAUAGUCUGCAUGCCGCCGGGCGCCAUGCCUGCAGGUCGACUCUAGAAAACAUG”, the binding signal in the assay with PUM1 PUF domain R8-IHR is 4.48 log2 enrichment (interaction score).
